This note sets out measurements from PubChem BioAssay (EPA / NIEHS).

The structures appear in SMILES notation. Inconclusive results are not listed. The source made the active and inactive calls. Rule for the calls, unless noted: active = hit-call score of the fitted dose curve at least 0.9, where 1 is the maximum; inactive = score below 0.9.

Assay [1] in a line: ATG_GLI_CIS: Attagene CIS-FACTORIAL HepG2 Assay for human Zinc Finger Protein GLI1 (AID 2282945). The following applies: HepG2, Attagene cis-factorial reporter mRNA, GLI element; actives raise or lower the signal. The essentials:
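Bidirectional curve fits relative to DMSO, using reporter mRNA levels from RT-PCR plus capillary electrophoresis. Cells were HepG2 transiently carrying cis-regulated reporter constructs, harvested 24 h after dosing.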

Assay [2] is described as follows: ATG_GRE_CIS: Attagene CIS-FACTORIAL HepG2 Assay for human Glucocorticoid Response Elements (GRE) (AID 2282947). The following applies: HepG2 GRE cis-reporter, Attagene multiplex mRNA; actives raise or lower the signal. The method, boiled down: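 Multiplexed cis-reporter mRNA induction, HepG2, 24 h post-dose. RT-PCR, FAM-labelled, HpaI-digested amplicons by CE. Bidirectional fit vs DMSO.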

The target in assay [3] is Hepatocyte nuclear factor 6 (Homo sapiens) (UniProt Q9UBC0). The assay can be described thus: ATG_HNF6_CIS: Attagene CIS-FACTORIAL HepG2 Assay for human Hepatocyte Nuclear Factor 6 (HNF6) (AID 2282952). The settings on record: HepG2 Attagene cis-factorial HNF6 reporter transcription; actives raise or lower the signal. The essentials: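 Endogenous transcription factor activity in human HepG2 liver cells was captured through cis-regulated reporter constructs. After 24 h treatment, reporter mRNA was measured by RT-PCR with capillary electrophoresis, and activity was fitted in both directions relative to DMSO.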

Assay [4] can be described thus: ATG_PBREM_CIS: Attagene CIS-FACTORIAL HepG2 Assay for human Phenobarbital-responsive Enhancer Module (PBREM) (AID 2282955). The following applies: HepG2 PBREM cis-reporter, Attagene multiplexed transcription; actives raise or lower the signal. The essentials:
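Measures endogenous factor action on a phenobarbital-responsive enhancer module. HepG2 transiently carrying cis reporters, 24 h treatment, mRNA read-out by RT-PCR plus capillary electrophoresis.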

Assay [5] is described as follows: ATG_SREBP_CIS: Attagene CIS-FACTORIAL HepG2 Assay for human Sterol Regulatory Element Binding (SREBP) (AID 2282962). The following applies: HepG2 Attagene cis-factorial SREBP reporter, mRNA; actives raise or lower the signal. The essentials: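 Endogenous factor activity is measured in HepG2 through multiplexed reporter units under cis-element control. Following a 24 h incubation, reporter transcripts are reverse-transcribed, PCR-amplified and sized by capillary electrophoresis; activity is fitted in both directions relative to DMSO.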

Assay [6] deals with Signal transducer and activator of transcription 3 (Homo sapiens) (UniProt P40763). The assay can be described thus: ATG_STAT3_CIS: Attagene CIS-FACTORIAL HepG2 Assay for human Signal Transducer and Activator of Transcription 3 (STAT3) (AID 2282963). The settings on record: HepG2, Attagene cis-factorial STAT3 reporter transcription; actives raise or lower the signal. The method, boiled down: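 Cis-factorial format: endogenous transcription factors in HepG2 drive transfected reporter units. After 24 h treatment, reporter RNA was reverse-transcribed, amplified, FAM-labelled and HpaI-digested before CE analysis; activity scored in both directions against DMSO.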

Assay [7] is described as follows: ATG_NF_kB_CIS: Attagene CIS-FACTORIAL HepG2 Assay for human Nuclear Factor Kappa B (NF-kB) (AID 2282991). The settings on record: HepG2 Attagene cis-factorial NF-kB reporter mRNA; actives raise or lower the signal. The method, boiled down: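 Fluorescence of labelled RT-PCR products separated by capillary electrophoresis gives reporter mRNA levels from transfected HepG2 cells exposed 24 h; values are fitted in both directions relative to DMSO.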

The nature of assay [8]: ATG_Oct_MLP_CIS: Attagene CIS-FACTORIAL HepG2 Assay for human Octamer-Binding Transcription Factor (Oct) (AID 2282993). The settings on record: HepG2 Attagene cis-factorial Oct reporter, mRNA; actives raise or lower the signal. The method, boiled down:
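Cells of the HepG2 line express promoter-controlled reporter sequences whose mRNA levels, after 24 h treatment, are measured by RT-PCR and capillary electrophoresis. Increases and decreases are scored relative to DMSO.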

The target in assay [9] is human Peroxisome Proliferator-activated Receptor alpha (PPARa), PPARA (gene 5465) (UniProt Q07869). Kind of assay: ATG_PPARa_TRANS: Attagene TRANS-FACTORIAL HepG2 Assay for human Peroxisome Proliferator-activated Receptor alpha (PPARa) (AID 2283001; active = hit-call score of the fitted dose curve at least 0.9, where 1 is the maximum). The method, boiled down: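 Transfected HepG2 cells treated with test chemical for 24 h. RNA isolated, reverse-transcribed with oligo(dT), PCR-amplified, FAM-labelled and HpaI-digested. Fragments sized by capillary electrophoresis; gain-of-signal fit relative to DMSO.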

The target of assay [10] is human Retinoid X Receptor beta (RXRb), RXRB (gene 6257) (UniProt P28702). The assay can be described thus: ATG_RXRb_TRANS: Attagene TRANS-FACTORIAL HepG2 Assay for human Retinoid X Receptor beta (RXRb) (AID 2283013; active = hit-call score of the fitted dose curve at least 0.9, where 1 is the maximum). The essentials: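 Read-out: reporter mRNA induction via RT-PCR plus capillary electrophoresis fluorescence, analysed as signal increase relative to DMSO. Cells were human HepG2, transiently transfected with GAL4-UAS reporter constructs and chimeric receptor-Gal4 fusions, dosed for 24 h.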

The nature of assay [11]: TOX21_p53_BLA_p2_viability: Viability Assessment in the Tox21 HCT-116 p53 Agonism Beta-lactamase Assay, Phase 2 (AID 2283591; active = hit-call score of the fitted dose curve at least 0.9, where 1 is the maximum;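 note: compound exposure lasted 16 h at 37 °C; actives lower the ATP signal meaning cytotoxicity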). The method, boiled down: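 Cytotoxicity readout: CellTiter-Glo ATP luminescence, 30 min at room temperature, after the beta-lactamase read. Cells were HCT116 exposed 16 h at 37C to compounds pin-transferred at 217-fold dilution from DMSO stocks.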

Assay [12] in a line: TOX21_p53_BLA_p3_viability: Viability Assessment in the Tox21 HCT-116 p53 Agonism Beta-lactamase Assay, Phase 3 (AID 2283593; active = hit-call score of the fitted dose curve at least 0.9, where 1 is the maximum;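 note: cells exposed to compound for 16 h before reading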). The essentials: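 Cellular ATP was quantified by CellTiter-Glo luminescence, read after 30 min at room temperature. Beforehand, HCT116 cells (4000/well) received compound 5 h post-seeding, 217-fold diluted from DMSO, then incubated 16 h at 37C.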
Assay [13] has as its target Cellular tumor antigen p53 (Homo sapiens) (UniProt P04637). Kind of assay: TOX21_p53_BLA_p5_ratio: Tox21 HCT-116 p53 Agonism Beta-lactamase Assay, Ratio, Phase 5 (AID 2283599; active = hit-call score of the fitted dose curve at least 0.9, where 1 is the maximum). The method, boiled down: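 Beta-lactamase reporter ratio (blue 460 nm over green 530 nm, 405 nm excitation) after 2 h CCF4-AM loading, in HCT-116 cells exposed 16 h at 37 C to compounds pinned at 217-fold dilution. Increases relative to DMSO baseline scored.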

A short description of assay [14]: TOX21_p53_BLA_p5_viability: Viability Assessment in the Tox21 HCT-116 p53 Agonism Beta-lactamase Assay, Phase 5 (AID 2283600; active = hit-call score of the fitted dose curve at least 0.9, where 1 is the maximum). The method, boiled down:
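Viability is taken from cellular ATP content, measured by luciferase luminescence in the same wells after the beta-lactamase ratio read. Cells are seeded at 4000 per well and exposed to DMSO-dissolved compounds, diluted 217-fold, for 16 h.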

Assay [15] concerns the target Heat shock factor protein 1 (Homo sapiens) (UniProt Q00613). Kind of assay: ATG_HSE_CIS: Attagene CIS-FACTORIAL HepG2 Assay for human Heat Shock Transcription Factor 1 (HSE) (AID 2282953). The settings on record: HepG2 HSE cis-reporter, Attagene RNA transcription; actives raise or lower the signal. The method, boiled down: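 After a 24 h incubation with test chemical, transfected HepG2 cells were harvested for RNA; reporter transcripts were measured by RT-PCR and capillary electrophoresis. Values reflect gain or loss of signal relative to DMSO.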

Assay [16] concerns the target Hepatocyte nuclear factor 4-alpha (Homo sapiens) (UniProt P41235). Kind of assay: ATG_HNF4a_TRANS: Attagene TRANS-FACTORIAL HepG2 Assay for human Hepatocyte Nuclear Factor 4 alpha (HNF4a) (AID 2282982; active = hit-call score of the fitted dose curve at least 0.9, where 1 is the maximum). The settings on record: HepG2 HNF4a transactivation reporter, mRNA readout. The essentials: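 Multiplexed reporter assay: transfected HepG2, 24 h exposure, total RNA → oligo(dT) RT → PCR → 6-FAM extension → HpaI digest → CE fluorescence. DMSO = negative control.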

The nature of assay [17]: ATG_M_06_TRANS: Attagene TRANS-FACTORIAL HepG2 Assay for M06 Transcription Factor (Internal Marker) (AID 2282983; active = hit-call score of the fitted dose curve at least 0.9, where 1 is the maximum). The settings on record: HepG2 Attagene TRANS M06 internal marker reporter. The method, boiled down:
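Human liver HepG2 cells bearing transiently transfected chimeric NR-GAL4 reporter units were treated with chemicals for 24 h. Total RNA was reverse-transcribed, reporter sequences amplified and labelled, then quantified by capillary electrophoresis. Activity was fitted upward relative to DMSO.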

A short description of assay [18]: ATG_NRF2_ARE_CIS: Attagene CIS-FACTORIAL HepG2 Assay for human Nuclear Factor Erythroid 2 Related Factor 2 (NFR2) response to Antioxidant Response Elements (ARE) (AID 2282992). The settings on record: HepG2 Attagene ARE/NRF2 reporter, transcription factor activity; actives raise or lower the signal. The method, boiled down: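 Endogenous transcription factor activity in human liver HepG2 cells is tracked via a cis-element-driven reporter within a multiplexed set. mRNA induction is read by RT-PCR and capillary electrophoresis after 24 h, with DMSO as baseline.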

In assay [19] the target is Cellular tumor antigen p53 (Homo sapiens) (UniProt P04637). Kind of assay: TOX21_p53_BLA_p3_ratio: Tox21 HCT-116 p53 Agonism Beta-lactamase Assay, Ratio, Phase 3 (AID 2283596; active = hit-call score of the fitted dose curve at least 0.9, where 1 is the maximum). The method, boiled down: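 Cells were seeded at 4000/well, rested 5 h at 37C, then dosed with DMSO compound solutions (217-fold dilution) for 16 h. CCF4-AM substrate was loaded for 2 h at room temperature, and the 460/530 nm emission ratio was fitted for gain of signal versus DMSO.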

Assay [20] has the same target. The assay can be described thus: TOX21_p53_BLA_p4_ratio: Tox21 HCT-116 p53 Agonism Beta-lactamase Assay, Ratio, Phase 4 (AID 2283601; active = hit-call score of the fitted dose curve at least 0.9, where 1 is the maximum). The method, boiled down: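 Signal is the blue/green (460nm/530nm) ratio of cleaved versus uncleaved CCF4-AM substrate, read after 2 h substrate loading. Cells were HCT116 carrying the p53-responsive beta-lactamase reporter, dosed 16 h at 37C, 5% CO2; CellTiter-Glo measured in parallel.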

Chain of Hepatocyte nuclear factor 6 (Homo sapiens) (Q9UBC0 whole entry, looked up): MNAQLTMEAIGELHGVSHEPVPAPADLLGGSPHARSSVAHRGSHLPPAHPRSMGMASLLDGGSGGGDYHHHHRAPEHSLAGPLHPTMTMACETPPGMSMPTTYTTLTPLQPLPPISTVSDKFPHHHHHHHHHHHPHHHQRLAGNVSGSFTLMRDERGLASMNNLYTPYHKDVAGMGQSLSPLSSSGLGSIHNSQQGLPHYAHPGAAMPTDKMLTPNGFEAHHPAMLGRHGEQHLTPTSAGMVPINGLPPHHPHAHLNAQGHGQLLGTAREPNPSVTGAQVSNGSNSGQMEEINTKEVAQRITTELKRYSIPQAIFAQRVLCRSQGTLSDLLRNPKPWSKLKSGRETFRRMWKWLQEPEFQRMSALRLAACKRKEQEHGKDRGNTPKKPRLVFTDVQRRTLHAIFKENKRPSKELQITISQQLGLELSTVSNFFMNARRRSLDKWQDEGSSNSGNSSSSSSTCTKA
Chain of Signal transducer and activator of transcription 3 (Homo sapiens) (P40763 whole entry, looked up): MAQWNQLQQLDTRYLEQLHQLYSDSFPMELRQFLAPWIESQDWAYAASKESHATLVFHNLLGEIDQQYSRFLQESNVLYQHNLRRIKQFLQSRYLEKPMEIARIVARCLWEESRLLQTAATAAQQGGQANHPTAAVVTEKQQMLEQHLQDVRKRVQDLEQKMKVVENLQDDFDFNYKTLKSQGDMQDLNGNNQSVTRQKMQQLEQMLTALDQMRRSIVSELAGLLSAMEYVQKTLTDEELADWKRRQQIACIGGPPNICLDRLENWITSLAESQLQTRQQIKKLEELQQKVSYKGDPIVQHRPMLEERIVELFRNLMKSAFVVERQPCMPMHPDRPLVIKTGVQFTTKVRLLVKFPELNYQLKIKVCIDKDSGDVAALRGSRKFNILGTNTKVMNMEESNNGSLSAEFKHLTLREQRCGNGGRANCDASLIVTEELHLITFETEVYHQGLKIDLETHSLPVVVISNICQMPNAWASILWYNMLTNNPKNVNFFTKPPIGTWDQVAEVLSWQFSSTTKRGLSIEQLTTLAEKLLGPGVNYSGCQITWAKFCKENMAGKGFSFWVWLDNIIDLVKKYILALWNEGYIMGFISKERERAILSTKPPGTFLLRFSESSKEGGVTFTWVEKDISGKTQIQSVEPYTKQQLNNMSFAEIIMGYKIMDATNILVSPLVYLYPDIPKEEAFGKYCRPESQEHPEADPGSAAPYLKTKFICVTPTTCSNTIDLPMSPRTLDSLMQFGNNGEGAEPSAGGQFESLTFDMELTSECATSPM
Chain of human Peroxisome Proliferator-activated Receptor alpha (PPARa), PPARA (gene 5465) (Q07869 whole entry, looked up, the tested form may be a part): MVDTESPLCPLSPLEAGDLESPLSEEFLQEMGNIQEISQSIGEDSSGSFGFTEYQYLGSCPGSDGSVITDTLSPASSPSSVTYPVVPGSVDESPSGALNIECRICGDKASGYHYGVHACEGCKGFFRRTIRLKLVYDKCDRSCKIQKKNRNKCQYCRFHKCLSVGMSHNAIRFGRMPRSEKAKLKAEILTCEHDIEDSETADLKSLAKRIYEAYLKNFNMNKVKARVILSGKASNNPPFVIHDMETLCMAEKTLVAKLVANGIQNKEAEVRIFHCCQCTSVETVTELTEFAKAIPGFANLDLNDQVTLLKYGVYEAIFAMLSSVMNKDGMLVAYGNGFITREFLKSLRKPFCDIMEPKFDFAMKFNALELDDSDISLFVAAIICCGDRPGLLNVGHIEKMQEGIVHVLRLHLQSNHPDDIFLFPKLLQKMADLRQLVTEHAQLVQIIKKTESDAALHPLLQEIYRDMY
Chain of Heat shock factor protein 1 (Homo sapiens) (Q00613 whole entry, looked up): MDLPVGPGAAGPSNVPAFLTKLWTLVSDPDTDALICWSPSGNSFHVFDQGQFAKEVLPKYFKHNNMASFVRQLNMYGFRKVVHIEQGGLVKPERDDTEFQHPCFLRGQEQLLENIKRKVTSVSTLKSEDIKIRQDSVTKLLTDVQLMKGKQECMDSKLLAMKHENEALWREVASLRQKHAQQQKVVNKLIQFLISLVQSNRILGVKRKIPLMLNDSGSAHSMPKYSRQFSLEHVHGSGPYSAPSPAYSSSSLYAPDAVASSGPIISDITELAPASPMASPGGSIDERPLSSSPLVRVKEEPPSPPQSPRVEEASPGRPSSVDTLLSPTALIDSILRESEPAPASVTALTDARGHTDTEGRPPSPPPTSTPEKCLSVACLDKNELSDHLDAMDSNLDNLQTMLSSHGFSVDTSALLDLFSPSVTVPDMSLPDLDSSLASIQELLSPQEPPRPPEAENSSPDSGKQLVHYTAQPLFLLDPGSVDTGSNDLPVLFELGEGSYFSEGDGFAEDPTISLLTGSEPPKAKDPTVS
Chain of Cellular tumor antigen p53 (Homo sapiens) (P04637 whole entry, looked up): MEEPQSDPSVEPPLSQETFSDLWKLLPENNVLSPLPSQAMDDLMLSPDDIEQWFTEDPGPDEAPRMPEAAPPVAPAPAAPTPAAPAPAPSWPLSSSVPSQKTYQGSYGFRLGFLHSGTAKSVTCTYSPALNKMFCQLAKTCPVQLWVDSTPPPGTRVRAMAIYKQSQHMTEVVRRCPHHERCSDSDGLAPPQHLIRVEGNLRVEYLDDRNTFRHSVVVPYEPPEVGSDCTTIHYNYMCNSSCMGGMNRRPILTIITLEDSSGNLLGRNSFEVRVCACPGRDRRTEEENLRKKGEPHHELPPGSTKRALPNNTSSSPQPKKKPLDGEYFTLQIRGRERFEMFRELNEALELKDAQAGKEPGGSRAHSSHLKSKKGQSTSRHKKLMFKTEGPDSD
Chain of human Retinoid X Receptor beta (RXRb), RXRB (gene 6257) (P28702 whole entry, looked up, the tested form may be a part): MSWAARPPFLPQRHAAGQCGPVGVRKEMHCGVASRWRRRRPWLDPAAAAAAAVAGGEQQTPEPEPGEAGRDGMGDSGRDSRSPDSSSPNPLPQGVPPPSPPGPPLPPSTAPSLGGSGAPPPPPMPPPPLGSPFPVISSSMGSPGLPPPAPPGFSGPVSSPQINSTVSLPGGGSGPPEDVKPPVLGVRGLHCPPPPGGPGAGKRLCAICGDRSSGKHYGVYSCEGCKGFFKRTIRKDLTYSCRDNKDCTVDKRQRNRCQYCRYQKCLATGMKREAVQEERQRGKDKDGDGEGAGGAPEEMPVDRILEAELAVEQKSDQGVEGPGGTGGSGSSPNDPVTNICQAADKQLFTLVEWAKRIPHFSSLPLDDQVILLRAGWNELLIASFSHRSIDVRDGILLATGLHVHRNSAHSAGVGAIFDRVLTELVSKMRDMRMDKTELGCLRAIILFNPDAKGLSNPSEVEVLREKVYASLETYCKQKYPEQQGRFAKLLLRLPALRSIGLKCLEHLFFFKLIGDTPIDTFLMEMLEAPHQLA
Chain of Hepatocyte nuclear factor 4-alpha (Homo sapiens) (P41235 whole entry, looked up): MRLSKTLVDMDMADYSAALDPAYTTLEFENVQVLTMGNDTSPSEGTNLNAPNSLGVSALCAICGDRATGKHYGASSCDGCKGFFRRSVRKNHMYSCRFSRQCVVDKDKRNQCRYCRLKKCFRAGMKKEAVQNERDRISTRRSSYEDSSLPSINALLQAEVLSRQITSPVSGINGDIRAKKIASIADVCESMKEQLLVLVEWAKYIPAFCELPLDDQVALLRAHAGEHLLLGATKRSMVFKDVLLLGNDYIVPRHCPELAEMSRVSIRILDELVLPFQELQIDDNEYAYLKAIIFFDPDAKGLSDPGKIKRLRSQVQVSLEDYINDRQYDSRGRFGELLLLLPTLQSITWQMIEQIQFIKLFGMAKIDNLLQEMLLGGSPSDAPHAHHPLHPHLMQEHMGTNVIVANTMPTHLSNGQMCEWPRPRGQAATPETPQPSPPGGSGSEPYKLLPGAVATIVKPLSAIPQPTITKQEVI

Turning to `CC1=C(CC(=O)O)c2cc(F)ccc2/C1=C\c1ccc(S(C)=O)cc1` (stereo not drawn), the outcome in assay [1], in [2], in assay [3], in assay [5], in [6] and in assay [7] was inactive. Also, the call in assay [8], in assay [9], in assay [10], in assay [11], in assay [12] and in [13] was inactive. Moreover, the molecule was called inactive in assay [14]. Moreover, in [4], the concentration at half-maximal activity (AC50) was 26 µM (active).
As for `CC(C)CC(=O)O`, the result in [1], in assay [2], in assay [3], in assay [15], in [4] and in assay [16] was inactive. Also, the result in assay [17], in [7], in assay [18], in [8], in [11] and in assay [12] was inactive. The outcome in assay [19], in assay [13] and in assay [20] was inactive.
For `CC(O)(P(=O)(O)O)P(=O)(O)O`, the result in assay [3], in [15], in [5], in assay [6], in [17] and in assay [18] was inactive. Besides, the molecule was called inactive in [8], in [9] and in assay [10].
In the case of `CCCC(=O)OC/C=C(\C)CCC=C(C)C`, the molecule was classed as inactive in assay [1], in assay [2], in assay [4], in [6], in assay [16] and in [17]. Further, the outcome in assay [7], in [18], in [9] and in [10] was inactive.
`CCCCC(CC)COC(=O)CS` (stereo not drawn): the outcome in assay [1], in assay [2], in [3], in assay [15], in assay [5] and in assay [6] was inactive. Further, the molecule was classed as inactive in assay [7], in assay [8], in assay [9], in [10], in assay [11] and in [12]. The outcome in assay [19] and in assay [20] was inactive.
Take `COC(=O)CCSCCC(=O)OC`: the outcome in assay [2], in [4], in assay [5], in [7], in assay [18] and in [9] was inactive.
